PubChem BioAssay AID588849 (Broad Institute, 2011)
Results with a measured potency or affinity are listed apart.

Target: CAAX prenyl protease 2 (Homo sapiens) (UniProt Q9Y256)
Assay: inhibition of Ras-converting CAAX protease Rce1 – biochemical, yeast membranes, quenched-peptide fluorescence, cherry-pick, dose response (AID 588849)
Settings: yeast membrane fractions expressing human Rce1, quenched-peptide fluorescence, 4 h; series mostly up to 10 µM; activity change, negative = inhibition: at the top concentration; call rule not given here

Sequence of CAAX prenyl protease 2 (Homo sapiens) (Q9Y256 whole entry, looked up): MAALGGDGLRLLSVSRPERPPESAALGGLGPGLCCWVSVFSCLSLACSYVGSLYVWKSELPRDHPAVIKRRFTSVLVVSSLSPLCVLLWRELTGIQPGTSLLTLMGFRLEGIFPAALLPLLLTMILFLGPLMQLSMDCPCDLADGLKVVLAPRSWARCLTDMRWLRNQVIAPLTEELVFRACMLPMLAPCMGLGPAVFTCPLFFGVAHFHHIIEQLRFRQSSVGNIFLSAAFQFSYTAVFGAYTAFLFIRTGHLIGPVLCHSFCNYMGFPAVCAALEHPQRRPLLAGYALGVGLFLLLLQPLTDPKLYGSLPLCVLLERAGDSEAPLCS

Activity change, negative = inhibition, inactive:
COc1cccc(CNc2nc3nc(C)cc(C)n3n2)c1 -12.1%
Cc1ccc(C2(COC(=O)C(C)C)CO2)c(OC(=O)C(C)C)c1 (centres undefined) -12.2%
O=C(C[n+]1cc2ccccc2c2ccccc21)c1ccccc1 -26.3%
O=C1CCN(Cc2ccccc2)CCN1[C@H](CSc1ccccc1)Cc1ccccc1 -12.4%
O=C(O)CCC(=O)c1ccc(-c2ccccc2)cc1 -1.99%
CN1CCN(C(=S)NC(=O)c2ccccc2Cl)CC1 0.21%
O=C(Nc1cccc2ncccc12)c1cccnc1 -3.28%
O=C1NC(c2ccc(Br)cc2)Nc2ccccc21 (centres undefined) 7.42%
CCOC(=O)C[C@H]1c2ccccc2S(=O)(=O)N1Cc1cc(OC)c(OC)c(OC)c1 -1.29%
Cc1ccc(-c2cc3cccc[n+]3cc2-c2ccc(C)cc2)cc1 -24.3%
CC(C)c1ccc(NC(=O)COc2nncc3ccccc23)cc1 -1.1%
CCCCNC(=O)c1cc2c(=O)n3cccc(C)c3nc2n(Cc2ccccc2)c1=N -1.87%
CC(=O)c1ccc(-c2ccc(C(=O)N3CCC(C(N)=O)CC3)o2)cc1 -2.63%
COc1ccc(CCN(C)C(=O)c2ccc(S(=O)(=O)Nc3ccccc3C)cc2)cc1OC 2.88%
CC1(c2ccc(OCC#N)cc2)C=C(c2ccc(OCC#N)cc2)n2nc(C(F)(F)F)nc2N1 (centres undefined) -17.7%
CN(C)CCNc1ncnc2oc(-c3ccccc3)c(-c3ccccc3)c12 -17.6%
COc1ccc(C)cc1NC(=O)CN1C(=O)COc2ccc(S(=O)(=O)N3CCOCC3)cc21 -18.6%
CCCCNC(=O)C(CC)Sc1nc2sc(C(=O)OC)c(C)c2c(=O)n1N (centres undefined) -16.2%
Cc1ccc(OCCn2c3ccccc3n3nc(C)c(=O)nc23)cc1 -0.872%
NC(=O)CCCn1c(C(=O)c2cc(Cl)c(N)c(Cl)c2)c2ccc(C(F)(F)F)cc2[n+]1[O-] -4.43%
Cc1cc(N2CCOCC2)n2cc(-c3ccccc3)nc2n1 -3.5%
O=C(NCCc1c[nH]c2ccccc12)OCCSS(=O)(=O)O 1.36%
COc1ccc(C(C(=O)NC2CCCCC2)N(C(=O)c2snc(C(N)=O)c2N)c2ccc(OC)cc2OC)cc1 (centres undefined) 4.83%
O=c1c(-c2nnc(SCc3ccc(Cl)c(Cl)c3)o2)cccn1Cc1ccccc1 -95.5%
CCCCCCCCCC[N+](C)(C)CC/C=C1/c2ccccc2Sc2ccc(Cl)cc21 -7.78% [at 3.5 µM]
CC(=O)N[C@@H](C)c1nc2ccccc2n1CCCN1CCN(c2nc(-c3ccc(C)cc3)cs2)CC1 5.44%
COc1ccc(CC(=O)OCC(=O)Nc2ccc(Br)cc2)cc1 -9.13%
COC(=O)c1sccc1NC(=O)CSc1nnnn1-c1ccccc1C 15%
COc1ccc(C)cc1NC(=O)CCC(=O)Nc1ccc2nc(N3CCN(C)CC3)cc(C)c2c1 72.4%
CS(=O)(=O)Nc1ccccc1C(=O)NC1CC2CCC1C2 (centres undefined) -5.81%
Cc1c(Cc2ccccc2)c(=O)oc2c(C)c(OCC(=O)N3CCC(C(=O)O)CC3)ccc12 -29.6%
CCN(CC)CCNC(=O)CSc1c2c(nc3cc(Cl)ccc13)CCCC2 -6.64%
CCC(=O)Nc1cccc(NC(=S)NC(=O)c2cccs2)c1 -15.7%
CSC[C@H](NC(=O)COc1cc2c(c3oc(=O)cc(C)c13)CCC(C)(C)O2)C(=O)O 8.43%
O=C(CN1C(=O)/C(=C\c2cccc(Br)c2)Oc2ccccc21)NCC1CCCO1 (centres undefined) -21.6%
COC(C[C@@H]1O[C@@H]1C(=O)[C@@H](C)OCc1ccccc1)OC 22%
Cc1cc2cc(C#N)c(NCCNC(=S)NCCCN3CCOCC3)nc2cc1C -3.66%
COc1ccc(CN2CCN(C(c3ccc(F)cc3)c3ccc(F)cc3)CC2)c(OC)c1OC -15.4%
Oc1c(N=NC(=S)Nc2ccccc2F)c2ccccc2n1Cc1ccccc1F -11.4%
